Results published in PubChem BioAssay (EPA / NIEHS).
Calls of active or inactive are those of the source. How the source made its calls: active means hit-call score of the fitted dose curve at least 0.9, where 1 is the maximum; inactive means score below 0.9.

The compounds below were run on Transforming growth factor beta 1 (TGFb1), TGFB1 (gene 7040) (assay: BSK_BE3C_TGFb1: BioMAP Diversity Plus: BE3C Assay for Transforming growth factor beta 1 (TGFb1) Biomarker Activity (AID 2283036)). Details: primary human bronchial epithelial cells; actives raise or lower the signal.
Experimental: BSK_BE3C is a cell-based, multiplexed-readout assay that uses bronchial epithelial cell, a human lung primary cell, with measurements taken at 24 hours after chemical dosing in a 96-well plate.BSK_BE3C_TGFb1 is an assay component measured in the BSK_BE3C assay. It measures TGF-b1 antibody related to regulation of gene expression using ELISA technology.Data from the assay component BSK_BE3C_TGFb1 was analyzed into 1 assay endpoint. This assay endpoint, BSK_BE3C_TGFb1, was analyzed with bidirectional fitting relative to DMSO as the negative control and baseline of activity. Using a type of binding reporter, gain or loss-of-signal activity can be used to understand changes in the signaling as they relate to the gene TGFB1. Furthermore, this assay endpoint can be referred to as a primary readout, because this assay has produced multiple assay endpoints where this one serves a signaling function. To generalize the intended target to other relatable targets, this assay endpoint is annotated to the growth factor intended target family, where the subfamily is transforming growth factor beta.
The levels of cell surface (or secreted, indicated by the prefix "s") biomarker endpoints were measured by ELISA. Overt cytotoxicity to cells in confluent adherent cultures (all systems other than the BT system) was assessed by measuring total protein levels using sulforhodamine B (SRB) staining in parallel cultures at the time of biomarker measurements, indicated as SRB endpoints. For proliferation assays for adherent cell types, individual cell types are cultured at sub-confluence and relative cell numbers quantified by SRB staining at time points optimized for each system (48 h: 3C and CASM3C systems; 72 h: BT and HDF3CGF systems; 96 h: SAg system). SRB was performed by staining cells with 0.1% SRB after fixation with 10% TCA and reading wells at 560 nm.Viability and proliferation of PBMC (T cells) was quantified by Alamar Blue reduction for the SAg and BT systems. For PBMC viability (referred to as PBMC Cytotoxicity within the assay endpoint names), cells were plated (75,000/well in a 96-well plate) and then chemical samples added for 1 h before addition of activators, SEB and TSST-1 (20 ng/mL final concentration each). Cells were incubated for 90 h. Then, Alamar Blue (20 uL/well) (Invitrogen, Cat DAL1100) was added for 6 h, and the plates were read with a fluorescence microplate reader at 546/580 nm (excitation/emission). For PBMC proliferation, cells were plated and activated as above but incubated for only 16 h prior to addition of Alamar Blue. Plates were read after 6 h.

Row | SMILES | outcome | AC50
1 | Cc1ccc(O)c(-n2nc3ccccc3n2)c1 | inactive | 
2 | Cc1cc(O)c(C(C)(C)C)cc1C(C)(C)C |  | 5.2 µM (active)
3 | O=C1c2c(O)ccc(Nc3ccc(CCO)cc3)c2C(=O)c2c([N+](=O)[O-])ccc(O)c21 | inactive | 
4 | CCN(CC)c1ccc(C=O)c(O)c1 | inactive | 
5 | CC1=CC2C3C=CC(C3)C2C1C (stereo unspecified) | inactive | 
6 | Nc1cc([N+](=O)[O-])cc(Cl)c1O | inactive | 
7 | O=C(c1ccccc1)c1ccc(O)cc1O | inactive | 
8 | CCOC(C=C(C)CCC=C(C)C)OCC | inactive | 
9 | CC(C)CCCC(C)CCO (stereo unspecified) |  | 20 µM (active)
10 | CCN(CC)c1ccc2c(c1)Oc1cc(N(CC)CC)ccc1C21OC(=O)c2ccccc21 | inactive | 
11 | CCN(CC)c1ccc(N=Nc2ccccc2)cc1 |  | 20 µM (active)
12 | O=C1C=CC(=O)N1c1ccc(Cc2ccc(N3C(=O)C=CC3=O)cc2)cc1 |  | 1.6 µM (active)
13 | C[C@]12CC[C@H]3C(=CCc4cc(O)ccc43)[C@@H]1CCC2=O | inactive | 
14 | Cc1cnccn1 | inactive | 
15 | Brc1nc2ccccc2s1 | inactive | 
16 | O=C=Nc1cccc2c(N=C=O)cccc12 | inactive | 
17 | Cc1cc(C)c(O)c(C(C)(C)C)c1 |  | 29.8 µM (active)
18 | CCN(CC)c1ccc(C=O)cc1 | inactive | 
19 | Cc1ccc(S(=O)(=O)C(I)I)cc1 |  | 7.3 µM (active)
20 | O=C=NCc1cccc(CN=C=O)c1 | inactive | 
21 | CC(C)(C)c1cc(CCC(=O)NCCCCCCNC(=O)CCc2cc(C(C)(C)C)c(O)c(C(C)(C)C)c2)cc(C(C)(C)C)c1O | inactive | 
